From PMC4336329 (PLoS ONE, 2015) come the findings set out here.

In all, about 310,000 compounds went through this assay and about 14,000 (4.5%) showed an effect of 50% or more. The effect is printed as a negative number. Shown is part of a subset that was picked to be rich in strong results.
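Further: peak tail current of the secondary pulse compared with the same well before compound.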

The target of the assay is human ether-à-go-go-related gene (hERG) potassium channel (human, UniProt Q12809). In words: primary screen, population patch clamp on CHO cells stably expressing hERG; higher = less effect of the substance.
Sequence of human ether-à-go-go-related gene (hERG) potassium channel (Q12809 whole entry, looked up): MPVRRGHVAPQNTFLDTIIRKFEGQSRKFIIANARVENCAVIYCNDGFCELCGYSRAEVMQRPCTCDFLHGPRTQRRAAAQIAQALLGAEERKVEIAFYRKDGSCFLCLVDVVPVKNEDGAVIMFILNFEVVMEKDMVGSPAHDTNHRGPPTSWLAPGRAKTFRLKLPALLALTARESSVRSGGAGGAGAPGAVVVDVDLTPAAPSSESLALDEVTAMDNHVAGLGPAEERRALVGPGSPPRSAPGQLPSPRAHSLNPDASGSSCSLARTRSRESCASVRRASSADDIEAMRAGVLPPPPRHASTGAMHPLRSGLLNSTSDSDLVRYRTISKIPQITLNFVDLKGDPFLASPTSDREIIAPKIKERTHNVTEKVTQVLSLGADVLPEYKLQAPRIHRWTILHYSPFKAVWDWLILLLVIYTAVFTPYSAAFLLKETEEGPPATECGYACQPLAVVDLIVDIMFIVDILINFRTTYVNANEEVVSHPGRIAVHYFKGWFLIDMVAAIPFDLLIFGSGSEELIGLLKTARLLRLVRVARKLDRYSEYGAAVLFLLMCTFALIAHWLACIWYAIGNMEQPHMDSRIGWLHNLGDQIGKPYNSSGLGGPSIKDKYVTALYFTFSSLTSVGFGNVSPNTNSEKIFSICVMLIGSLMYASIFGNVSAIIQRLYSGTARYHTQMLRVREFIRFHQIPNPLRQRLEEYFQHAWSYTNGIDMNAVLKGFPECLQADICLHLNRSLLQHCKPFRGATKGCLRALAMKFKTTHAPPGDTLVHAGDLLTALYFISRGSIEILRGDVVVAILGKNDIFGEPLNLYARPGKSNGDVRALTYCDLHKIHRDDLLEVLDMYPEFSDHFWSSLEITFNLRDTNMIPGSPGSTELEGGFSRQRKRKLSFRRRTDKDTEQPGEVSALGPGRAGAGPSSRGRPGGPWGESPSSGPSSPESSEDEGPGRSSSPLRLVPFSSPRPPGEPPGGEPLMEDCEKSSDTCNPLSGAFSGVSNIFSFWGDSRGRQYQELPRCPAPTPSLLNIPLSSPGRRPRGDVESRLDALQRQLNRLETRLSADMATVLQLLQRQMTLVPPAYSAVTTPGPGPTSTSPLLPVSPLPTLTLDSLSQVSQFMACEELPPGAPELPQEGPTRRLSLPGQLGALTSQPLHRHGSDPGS
Take `Cc1nnc(NC(=O)c2ccccc2Br)s1`: the “hERG current change (%, negative = inhibition) at 10uM” value worked out at -1.65%.
For `CC1N(C)c2cc(NC(=O)c3cccs3)c(P(=O)(Nc3ccc([N+](=O)[O-])cc3)N3CCOCC3)cc2C1(C)C` (centres unmarked), the “hERG current change (%, negative = inhibition) at 10uM” value came to 12.2%.
With `CC(C)COc1nc2ccccc2nc1N1CCN(C)CC1` the figure was -72.9%.
Turning to `Cc1ccc(/C=C2\C(=N)N3N=C(CC(=O)N4CCOCC4)SC3=NC2=O)o1`, the “hERG current change (%, negative = inhibition) at 10uM” value is 12.2%.
Turning to `CC(C)CCNC(=O)C1CCCN(S(=O)(=O)c2ccc(-n3cnnn3)cc2)C1` (centres unmarked), the “hERG current change (%, negative = inhibition) at 10uM” value is 22.5%.
For `COc1ccc(OCc2cccc(C(=O)Nn3cc([N+](=O)[O-])cn3)c2)cc1`, the “hERG current change (%, negative = inhibition) at 10uM” value was -15.6%.
Turning to `COCCn1nnnc1C(c1ccc(Cl)cc1)N1CCN(C(=O)c2ccco2)CC1.Cl` (centres unmarked), the “hERG current change (%, negative = inhibition) at 10uM” value is -22.4%.
Regarding `CCCCN1CCNC[C@@H]1Cc1ccc(O)cc1`, the “hERG current change (%, negative = inhibition) at 10uM” value is listed as 16%.
With `Cc1ccc(N2C(=O)C(CC(=O)Nc3cccc(F)c3)N(CCc3ccncc3)C2=O)cc1` (centres unmarked), the “hERG current change (%, negative = inhibition) at 10uM” value is reported as -52.3%.
For `CCc1ccc(OCCCC(=O)NCc2ccco2)cc1`, the “hERG current change (%, negative = inhibition) at 10uM” value is recorded as 1.95%.
Turning to `Cc1ccccc1C(=O)Nc1cc(S(=O)(=O)N2CCCCC2)ccc1N1CCN(C)CC1`, the “hERG current change (%, negative = inhibition) at 10uM” value came to -37.4%.
Consider `COc1ccc(C(=O)Nc2cccc3ccccc23)cc1`, for which the “hERG current change (%, negative = inhibition) at 10uM” value is 1.02%.
For the compound `COc1ccc(CNC(=S)Nc2ccc3nc(N4CCOCC4)cc(C)c3c2)cc1`, the “hERG current change (%, negative = inhibition) at 10uM” value is reported as -24%.
For the compound `COc1cccc2c(=O)cc(C)n(CC(=O)Nc3ccc(C)c(C)c3)c12`, the “hERG current change (%, negative = inhibition) at 10uM” value is -5.88%.
Take `COc1ccc(C(=O)NC(=S)Nc2ccc3[nH]c(=O)[nH]c3c2)cc1`: the “hERG current change (%, negative = inhibition) at 10uM” value is listed as 15.5%.
As to `Cc1ccc(C)c(OCCCC(=O)Nc2nccs2)c1`, the “hERG current change (%, negative = inhibition) at 10uM” value is on record as 12.9%.
Consider `Cc1ccc(NC(=O)Cn2c(=O)n(CCC(=O)NC3CCN(Cc4ccccc4)CC3)c(=O)c3ccccc32)cc1`, for which the “hERG current change (%, negative = inhibition) at 10uM” value is -1.53%.
Take `O=[N+]([O-])c1ccc(N2CCN(Cc3ccncc3)CC2)cc1`: the “hERG current change (%, negative = inhibition) at 10uM” value is on record as -64.8%.
Take `CC1CCN(C(=O)CSc2nc3ccccc3c(=O)n2Cc2ccc3c(c2)OCO3)CC1`: the “hERG current change (%, negative = inhibition) at 10uM” value came out at -13.6%.
In the case of `Cn1c(=O)[nH]c(=O)c2c1nc(SCCN1CCCCC1)n2CCCc1ccccc1`, the “hERG current change (%, negative = inhibition) at 10uM” value was -69%.
Consider `O=C1C=C(Nc2ccc(Cl)cc2)CC(c2ccco2)C1` (centres unmarked), for which the “hERG current change (%, negative = inhibition) at 10uM” value was -1.85%.
As for `Cc1sc2nc(CN3CCCC3)nc(NCc3ccncc3)c2c1C`, the “hERG current change (%, negative = inhibition) at 10uM” value is listed as -69.1%.
For the compound `O=C(/C=C/c1ccc(Cl)cc1)NC1CCS(=O)(=O)C1` (centres unmarked), the “hERG current change (%, negative = inhibition) at 10uM” value is reported as -58.7%.
With `CCCC(C(=O)OCCN(CC)CC)(c1ccccc1)c1ccccc1.Cl` the figure was -53.9%; with `CCn1c(CNC(=O)c2ccco2)nnc1SCC(=O)Nc1cc(C)c(C)cc1Br`, -16.6%.
Turning to `C1=C[C@@H]2CCN(Cc3ccccc3)Cc3cccc(c32)C1`, the “hERG current change (%, negative = inhibition) at 10uM” value is -50.6%.
With `CCOc1ccc(S(=O)(=O)NCCC(=O)NCC(c2ccco2)N2CCCCC2)cc1` (centres unmarked), the “hERG current change (%, negative = inhibition) at 10uM” value is -17.7%.
Take `Cc1ccc(-c2nnc(SCC(N)=O)n2C)cc1`: the “hERG current change (%, negative = inhibition) at 10uM” value is reported as -0.685%.
Under `N=C1c2ccccc2CN1c1ncccn1` stands -10.6%; under `Cc1cccc(OCCCC(=O)Nc2ccc(N(C)C)cc2)c1`, -5.54%; under `CC(C)(C)OC(=O)N1CCC[C@H]1C(=O)Nc1ccc(Br)cc1`, 13.5%.
In the case of `CC1CN(CC(=O)Nc2cccc(C(=O)Nc3cccc(C(F)(F)F)c3)c2)CC(C)O1` (centres unmarked), the “hERG current change (%, negative = inhibition) at 10uM” value is on record as -54.3%.
As for `COc1ccccc1CCC(=O)Nc1ccc(S(=O)(=O)Nc2cc(C)nc(C)n2)cc1`, the “hERG current change (%, negative = inhibition) at 10uM” value amounted to 12%.
For the compound `COC(=O)c1nc2n(n1)C(c1ccc([N+](=O)[O-])cc1)C(C(=O)Nc1ccc(Cl)cc1)=C(C)N2` (centres unmarked), the “hERG current change (%, negative = inhibition) at 10uM” value was 13.5%.
Under `COc1ccc(-c2[nH]ncc2CNCCc2ncccc2C)cc1F` stands -41.7%; under `COc1ccc(-c2csc(NC(=O)C3CCN(C(=O)c4ccc(F)cc4)CC3)n2)cc1OC`, -13.8%.
Under `O=C(CCC(=O)Nc1cccc(C(F)(F)F)c1)NCC1CCCO1` (centres unmarked) stands 11.1%; under `NC(=O)c1ccc(NC(=O)CN2CCOCC2)cc1`, 17.9%.
Turning to `Cc1nc2ccccc2cc1C(=O)N/N=C/c1cccs1`, the “hERG current change (%, negative = inhibition) at 10uM” value is listed as -6.93%.
`Cc1cc(=O)[nH]c(N/N=C/C(C)c2ccccc2)n1` (centres unmarked): the “hERG current change (%, negative = inhibition) at 10uM” value is given as 7.54%.
Under `CCN1C(=O)C(CC(=O)Nc2ccc(OC)cc2)N(CCc2ccccc2)C1=S` (centres unmarked) stands -1.28%.
Take `COc1ccc(N2CCN(C(=O)CC(NC(N)=O)c3cccc(Oc4ccccc4)c3)CC2)cc1` (centres unmarked): the “hERG current change (%, negative = inhibition) at 10uM” value was -7.97%.
As to `Cn1c(=O)c2c(nc(SCc3ccc(F)cc3)n2C)n(C)c1=O`, the “hERG current change (%, negative = inhibition) at 10uM” value was 1.9%.
Under `CCC(=O)N1CCN(c2ccc(Cl)cc2NC(=O)c2ccc(N3CCCC3)c([N+](=O)[O-])c2)CC1` stands -6.9%; under `OCCN1CCN(CCCN2c3ccccc3Sc3ccc(Cl)cc32)CC1`, -49.3%; under `CC(=O)NC(CC(=O)N1CCN(C(C)=O)CC1)c1ccccc1` (centres unmarked), 27%.
With `COc1ccc(-c2noc(CN3CCCCC3)n2)cc1OC`, the “hERG current change (%, negative = inhibition) at 10uM” value was -1.49%.
Under `Cc1cccc(CNC(=O)c2ccc(NC(=O)C3=CSCCO3)cc2)c1` stands 5.08%; under `CN(Cc1nc2ccccc2[nH]1)Cc1nc(CC2CC2)no1`, -14.5%.
For the compound `COc1ccc(N2CCN(CCNC(=O)c3c(C)cc(=O)oc3C)CC2)cc1`, the “hERG current change (%, negative = inhibition) at 10uM” value is reported as -12.2%.
As to `Cc1cc(=O)oc2cc(OCCCC[n+]3ccccc3)ccc12.[Br-]`, the “hERG current change (%, negative = inhibition) at 10uM” value is on record as 4.72%.
For the compound `COc1cc(NS(=O)(=O)c2ccc(NC(=S)NC(=O)c3sc4ccccc4c3Cl)cc2)ncn1`, the “hERG current change (%, negative = inhibition) at 10uM” value was 16.3%.
Consider `COc1cc(-c2nc(C(=O)NC3CCN(Cc4ccccc4)CC3)cc3c2[nH]c2ccccc23)cc(OC)c1OC`, for which the “hERG current change (%, negative = inhibition) at 10uM” value is -59.6%.
`O=C(/C=C/c1ccc([N+](=O)[O-])cc1)N1CCN(S(=O)(=O)c2cccs2)CC1`: the “hERG current change (%, negative = inhibition) at 10uM” value turned out to be -18.7%.
For `OCCC1CN(Cc2cccc(F)c2F)CCN1CCc1ccccc1` (centres unmarked), the “hERG current change (%, negative = inhibition) at 10uM” value was -55.3%.
Take `COc1ccc(C(=O)Nc2ccc(-c3cn4ccsc4n3)cc2)cc1S(=O)(=O)N1CCOCC1`: the “hERG current change (%, negative = inhibition) at 10uM” value amounted to -9.6%.
Turning to `CC(C)C(=O)c1cn(Cc2ccc(C#N)cc2)c2ccccc12`, the “hERG current change (%, negative = inhibition) at 10uM” value is -75.6%.
For the compound `Cc1csc(NC(=O)c2cc3c(s2)-c2ccccc2OC3)n1`, the “hERG current change (%, negative = inhibition) at 10uM” value was 3.36%.
Turning to `COc1ccc(CNC(=O)CN2CCN(S(=O)(=O)c3cccs3)CC2)cc1OC`, the “hERG current change (%, negative = inhibition) at 10uM” value is 1.64%.
As to `Cc1c(S(=O)(=O)c2ccccn2)c(N)n(Cc2ccccc2)c1C`, the “hERG current change (%, negative = inhibition) at 10uM” value is listed as 0.158%.
Turning to `Cc1ccc(C)c(OCCCCN2CCCCC2)c1.O=C(O)C(=O)O`, the “hERG current change (%, negative = inhibition) at 10uM” value is -42.1%.
For the compound `O=C(Nc1cc(S(=O)(=O)N2CCOCC2)ccc1-n1cncn1)c1ccc(Cl)cc1`, the “hERG current change (%, negative = inhibition) at 10uM” value was -50.4%.
With `O=C(O)CN1C(=O)c2ccc(Oc3ccc([N+](=O)[O-])cc3)cc2C1=O` the figure was 23.2%.
Regarding `COc1cc(/C=N\NC(=O)CNC(=O)C(c2ccccc2)c2ccccc2)ccc1O`, the “hERG current change (%, negative = inhibition) at 10uM” value is on record as -25.7%.
For `CCN(CC(=O)NCc1cccs1)C(=O)/C=C/c1ccc(OC)c(OC)c1`, the “hERG current change (%, negative = inhibition) at 10uM” value amounted to -23.5%.
As for `COc1ccc(N2C(=O)c3ccccc3NC2c2ccc(OC)c(CSc3ccccn3)c2)cc1` (centres unmarked), the “hERG current change (%, negative = inhibition) at 10uM” value was determined as 2.62%.
With `Cc1ccc(Cn2nnnc2CN2CCC(n3nnc4cc(C(F)(F)F)ccc43)CC2)cc1`, the “hERG current change (%, negative = inhibition) at 10uM” value stood at 2.84%.
In the case of `CC(C)[C@@H](C(=O)NCc1ccco1)N1C(=O)N2CCc3c([nH]c4ccccc34)[C@@]2(C)C1=O`, the “hERG current change (%, negative = inhibition) at 10uM” value is -15.6%.
With `Cc1c(C(=O)NCc2ccco2)oc2ccccc12`, the “hERG current change (%, negative = inhibition) at 10uM” value came to -6.97%.
Consider `NNC(=O)c1ccc(COc2ccc3c(c2)CCC3)o1`, for which the “hERG current change (%, negative = inhibition) at 10uM” value is given as 0.852%.
With `CCN(CC(=O)NCc1ccc(F)cc1)C(=O)Cc1c(F)cccc1Cl` the figure was -37.6%.
Under `Cc1c(C(=O)O)oc2c1C(O)CCC2` (centres unmarked) stands 0.768%.
Regarding `CC1(C)C(C=C(Cl)Cl)C1C(=O)Nc1ccc([N+](=O)[O-])cc1` (centres unmarked), the “hERG current change (%, negative = inhibition) at 10uM” value was 18.9%.
Regarding `CCOC(=O)CC(=O)CSc1ccc2nnc(-c3cccc(F)c3)n2n1`, the “hERG current change (%, negative = inhibition) at 10uM” value is recorded as -72.2%.
Under `Cc1ccc(-c2c(C)n([O-])c3c([n+]2=O)CCCCC3)o1` stands -1.3%; under `O=C(C1=C(O)C(=O)N(CCN2CCOCC2)C1c1ccc(Cl)cc1)c1cc2ccccc2o1` (centres unmarked), 10.3%; under `CCCCCC(=O)N1CCN(S(=O)(=O)c2ccc3c(c2)OCCCO3)CC1`, -18.7%.
Turning to `COc1ccc(NC(=O)CSc2nc3ccccc3c(=O)n2CCCN2CCCCC2)c(OC)c1`, the “hERG current change (%, negative = inhibition) at 10uM” value is -65.7%.
Under `Cc1ccc(N(Cc2ccccc2)C(=O)c2cccc(S(=O)(=O)N3CCOCC3)c2)cc1` stands -74.5%; under `CCN(CC)CCCCCC(=O)Nc1ccccc1C(=O)Nc1ccccc1`, -55.8%.
With `COc1ccc(CCNC(=O)c2ccc(CN3CCC(Cc4ccccc4)CC3)cc2)cc1` the figure was -15.6%; with `COc1cc(/C=C/C(=O)O)ccc1OCc1ccc([N+](=O)[O-])cc1`, 21.8%; with `O=c1c2ccccc2nc(/C=C/c2ccc3c(c2)OCO3)n1-c1ccccc1`, -26%.
Take `CC1(C)Cc2c(cnn2-c2ccc(F)cc2)C(NC(=O)Cn2cncn2)C1` (centres unmarked): the “hERG current change (%, negative = inhibition) at 10uM” value is listed as 7.61%.
For `CN(C)c1ccc(NC(=S)NC(=O)/C=C/c2ccc(Cl)cc2)cc1`, the “hERG current change (%, negative = inhibition) at 10uM” value was 2.39%.
With `COc1ccc(CNc2nnnn2C)cc1` the figure was 20.9%.
Consider `Cc1ccc(N=C2C(=S)N(c3ccc(C)cc3)C(=N)N2/N=C/c2ccc(Cl)cc2)cc1`, for which the “hERG current change (%, negative = inhibition) at 10uM” value is -6.29%.
Under `O=C(COc1ccccc1)Nc1ccc([N+](=O)[O-])cc1` stands 1.57%; under `Cc1noc(C)c1C(=O)NCCc1ccc(S(N)(=O)=O)cc1`, -23.7%.
